Results from PubChem BioAssay (NCATS).
Results filed as inconclusive are left out. The source made the active and inactive calls. Calls follow the shape of the dose curve; as a rule, active = well fitted curve in the direction sought with a large enough effect; inconclusive = small, poorly fitted or top-dose-only effect, or another doubt; inactive = no such curve, though single readings can be large or run the other way.

Biological target: Nuclear receptor subfamily 1 group I member 3 (Homo sapiens) (UniProt Q14994)
Sequence (Q14994 whole entry, looked up): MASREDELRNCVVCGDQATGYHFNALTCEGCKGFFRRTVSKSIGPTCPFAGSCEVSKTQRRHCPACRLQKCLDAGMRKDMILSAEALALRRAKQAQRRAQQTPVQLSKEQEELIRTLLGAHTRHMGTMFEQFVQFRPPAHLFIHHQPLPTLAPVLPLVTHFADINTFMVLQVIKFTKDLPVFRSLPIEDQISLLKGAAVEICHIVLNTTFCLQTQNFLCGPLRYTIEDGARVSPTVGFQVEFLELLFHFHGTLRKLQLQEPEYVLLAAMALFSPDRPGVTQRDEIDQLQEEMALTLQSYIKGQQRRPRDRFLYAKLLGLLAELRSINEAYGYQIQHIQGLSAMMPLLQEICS
Experiment: Primary qHTS for antagonist of constitutive androstane receptor (CAR) against the NCATS DSHEA and TCM libraries (AID 1794836);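 also: HepG2 cells stably expressing hCAR with CYP2B6 luciferase reporter stimulated by CITCO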
Conditions: CAR reporter cell assay, antagonist mode, luciferase; series mostly up to 40 µM
Summary of the method: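 HepG2-CYP2B6-hCAR cells, attached 5 h, given compounds plus CITCO agonist […], incubated 24 h at 37 C. Luciferase luminescence read, multiplexed with CellTiter-Fluor viability (Ex/Em 405/540 nm).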

| Structure (SMILES) | outcome |
| --- | --- |
| C/C=C/c1ccc(OC)cc1 | inactive |
| O=C1O[C@H]([C@@H](O)CO)C(O)=C1O | inactive |
| COc1ccc2cc3[n+](cc2c1OC)CCc1cc2c(cc1-3)OCO2 | inactive |
| Oc1ccc(/C=C/c2cc(O)cc(O)c2)cc1 | inactive |
| OC[C@H]1O[C@@H](OCCc2ccc(O)cc2)[C@H](O)[C@@H](O)[C@H]1O | inactive |
| C[C@]12CC[C@H](O)CC1=CC[C@@H]1[C@@H]2CC[C@]2(C)C(=O)CC[C@@H]12 | inactive |
| Cn1c(=O)c2c(ncn2C)n(C)c1=O | inactive |
| Nc1nc2ncc(CNc3ccc(C(=O)N[C@@H](CCC(=O)O)C(=O)O)cc3)nc2c(=O)[nH]1 | inactive |
